# Assay results from ChEMBL document CHEMBL1156829.
# Over roughly 5,400 compounds, “IFI” has its median near 2; the highest 2% begin near 22. The list comes from a sample in which the highest values are over-represented; it also holds similar structures and randomly drawn compounds.
# Test: NOVARTIS: Inhibition Frequency Index (IFI) - the number of HTS assays where a compound showed > 50% inhibition/induction, expressed as a percentage of the number of assays in which the compound was tested.
# Assay type: functional
row,SMILES,IFI
1,COc1ccc(S(=O)(=O)N=C2C=C(Nc3ccccc3)C(=O)c3ccccc32)cc1,0%
2,COc1ccc(OC)c(NC(=O)c2cnn3c(C(F)(F)F)cc(-c4ccc(OC)c(OC)c4)nc23)c1,2.38%
3,COc1ccccc1NC1=CC(=NS(=O)(=O)c2cccs2)c2ccccc2C1=O,7.69%
4,COc1ccc(S(=O)(=O)N=C2C=C(Nc3ccc(O)cc3)C(=O)c3ccccc32)cc1,23.1%
5,CCOC(=O)c1c(-c2ccc3c(c2)OCO3)[nH]c2cccc(OC)c2c1=O,0%
6,Oc1ccc(C=NN=C(Nc2ccccn2)c2ccccn2)c(O)c1,23.1%
7,Cc1ccc2nc(-c3ccc(O)cc3)oc2c1,7.14%
8,COc1cccc2cc(-c3nc(-c4ccccc4)cs3)c(=O)oc12,6.45%
9,Cc1ccc(Nc2nc(-c3ccccn3)cs2)cc1,3.62%
10,O=S(=O)(NC1CCCC1)c1cccc2nonc12,0%
11,O=C(Nc1ccc(C2=NCCN2)cc1)c1ccc(-c2ccc(C(=O)Nc3ccc(C4=NCCN4)cc3)cc2)cc1,4.4%
12,Cc1oc2c(cc(NS(=O)(=O)c3ccc(F)cc3)c3ccccc32)c1C(=O)OCc1ccccc1,0%
13,CC(=O)N(C1=C(N2CCOCC2)C(=O)c2ccccc2C1=O)c1cccc(Cl)c1,0%
14,CS[C@H]1SC[C@H]2C(=O)N(C)[C@@H](C(C)C)C(=O)OC[C@@H](NC(=O)c3cnc4ccccc4n3)C(=O)N[C@@H](C)C(=O)N(C)[C@@H]1C(=O)N(C)[C@@H](C(C)C)C(=O)OC[C@@H](NC(=O)c1cnc3ccccc3n1)C(=O)N[C@@H](C)C(=O)N2C,34.6%
15,COc1ccc(S(=O)(=O)N=C2C=C(Nc3ccccc3OC)C(=O)c3ccccc32)cc1,23.1%
16,COc1ccc(CCNc2nc(NCCCn3ccnc3)ncc2C(=O)NCC(C)C)cc1OC,1.92%
17,O=C1c2ccccc2C(=O)c2c1ccc1nonc21,30.8%
18,CC(=O)c1ccc2c3c(onc13)-c1ccccc1C2=O,0%
19,N#Cc1c(-c2ccccc2)cc(N2CCN(Cc3ccc(Cl)cc3)CC2)n2c1nc1ccccc12,7.5%
20,O=C(Nc1ccc2oc(-c3cccc4ccccc34)nc2c1)c1ccc([N+](=O)[O-])o1,7.14%
21,CCn1c(/C=C/N(C)c2ccccc2)[n+](CC)c2cc(Cl)ccc21,6.25%
22,CC(C)COc1ccc(C(=O)N/C(=C/c2ccccc2)C(N)=O)cc1,0%
23,c1ccc(Nc2nc(-c3ccccn3)cs2)nc1,18.1%
24,O=c1cc[nH]c2cc(N3CCCCCC3)c(F)cc12,0%
